Screening data as filed in PubChem.
In the library only some 4% were active in any assay of this set; here they are far more common.
GDH-TPI counter-1 = inhibits GDH-TPI coupling enzymes, artifact for Mtb FBA screen | GDH-TPI coupled enzyme counterscreen, NADH absorbance | inhibition, % at 4.8 µM | hit rate 1.2% among 360,000 | AID 588335; in the data active means inhibition above about 30%
Mtb bLac sens = beta-lactam sensitization of Mtb H37Rv; inhibition, % at 25 µM; M. tuberculosis H37Rv growth with meropenem, percent inhibition; AID 434955; hit rate 0.27% among 330,000; call rule not given here;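 further: growth measured after seven days incubation then overnight dye step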
UGM FP inh = blocks M. tuberculosis UGM enzyme. AID 504406. inhibition, % at 10 µM. purified UGM, fluorescence polarization probe displacement. hit rate 0.06% among 320,000; in the data active means inhibition above about 10%, passing the limit was not always enough
RecA splice inh = Mtb RecA intein splicing inhibition; P9WHJ3; hit rate 0.75% among 290,000; inhibition, % (no concentration beside the values); cell-free RecA intein splicing, fluorescence; in the data active means inhibition above about 30%
Rv3671c inh = Rv3671c (M. tuberculosis) protease inhibition; inhibition, % at 5.96 µM; hit rate 0.048% among 320,000; P9WHR9; in the data active means inhibition above about 38%;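 further: extracellular domain of Rv3671c used as enzyme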
FBA Mtb inh = inhibitors of M. tuberculosis fructose-bisphosphate aldolase | P9WQA3 | purified M. tuberculosis FBA, fluorescence read-out | inhibition, % at 1 µM | hit rate 2.3% among 360,000 | AID 588726
Target sequence (P9WQA3 whole entry, looked up): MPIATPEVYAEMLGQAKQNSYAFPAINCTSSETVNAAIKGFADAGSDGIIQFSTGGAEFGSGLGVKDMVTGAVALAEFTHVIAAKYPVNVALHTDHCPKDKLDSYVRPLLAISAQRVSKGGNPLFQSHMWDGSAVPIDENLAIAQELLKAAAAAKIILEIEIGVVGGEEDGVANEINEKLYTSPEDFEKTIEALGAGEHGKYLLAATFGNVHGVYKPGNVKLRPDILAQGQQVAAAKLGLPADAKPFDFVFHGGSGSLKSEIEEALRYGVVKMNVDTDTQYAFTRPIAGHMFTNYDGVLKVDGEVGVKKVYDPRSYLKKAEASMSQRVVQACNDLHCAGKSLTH
Mtb FBA confirm = Mtb FBA inhibition, confirmed; shares compounds with FBA Mtb inh; hit rate 78% among 5,600; inhibition, % at 1 µM; purified M. tuberculosis FBA, fluorescence read-out
GDH-TPI counter-2 = counter-screen for M. tuberculosis FBA inhibitors: GDH-TPI coupled enzyme inhibition; inhibition, % at 1 µM; hit rate 81% among 5,600; GDH-TPI coupled enzyme counterscreen, fluorescence; shares compounds with FBA Mtb inh; in the data active means inhibition above about 10%
Numbers stand for hits; – = inactive; ? = inconclusive; · = no result shown; + = active, no number. Unless noted, no stated cut-off is given here; in the data, active means inhibition above about 27%; inactive means the rest.

SMILES | GDH-TPI counter-1 | Mtb bLac sens | UGM FP inh | RecA splice inh | Rv3671c inh | FBA Mtb inh | Mtb FBA confirm | GDH-TPI counter-2
Cc1nc2scc(C)n2c(=O)c1S(=O)(=O)NCCc1ccccc1 | – | – | – | – | – | – | · | ·
COCCCn1c2nc3ccccc3nc2c2c(=O)n(CC3CCCO3)cnc21 (centres undefined) | – | – | – | – | – | 79 | – | –
COc1ccc(OCc2cc(C(=O)NC(C)Cn3cncn3)no2)c(Cl)c1 (centres undefined) | – | ? | – | – | – | – | · | ·
COCCn1cc(C(=O)N2CCC3(CC2)OCCO3)c2c3ccccc3n(C)c2c1=O | – | – | – | · | – | 37.5 | 144.3 | 120.1
COc1ccc(C(=O)c2sc3nc(-c4ccc(OC)cc4)ccc3c2N)cc1 | – | – | – | – | – | 33.9 | 27.9 | 31.0
Cc1cccn2c(=O)c3cc(C(=O)N4CCN(Cc5ccccc5)CC4)sc3nc12 | – | – | – | · | – | 57 | – | –
O=C(COC(=O)c1c(F)cccc1F)Nc1cccc(S(=O)(=O)N2CCCCC2)c1 | – | · | · | · | · | – | · | ·
O=C(OCc1cn([C@@H]2C[C@H](c3ccccc3)N(C(=O)C3CCCCC3)C[C@H]2O)nn1)c1ccccc1 | – | · | · | · | · | – | · | ·
COCCCNC(=O)C[C@H]1C[C@H](C(=O)N(C(C)C)C(C)C)[C@@]2(C)c3[nH]c4cc(-c5ccco5)ccc4c3CCN2C1=O | – | · | · | · | · | 31 | 128 | 104
Clc1ccc2nc(-c3ccc4c(c3)OCO4)cn2c1 | – | – | – | – | – | 45 | + | +
Cc1nc2ccc(NC(=O)N3CCCCC3)cc2nc1C | – | – | – | – | – | 63 | 159 | 130
CCOC(=O)C1CCN(C(=O)c2ccccc2)c2scc(-c3ccccc3)c2C1=O (centres undefined) | – | · | · | · | · | – | · | ·
COc1ccc2c(c1)sc1nc(=O)ccn12 | – | – | – | – | – | 49 | 117 | 106
C=CCn1c(C)cc(C(=O)Cn2c(C(C)O)nc3ccccc32)c1C (centres undefined) | – | – | – | – | – | 74 | 156 | 119
COc1ccc(C(=O)NNS(=O)(=O)c2ccccc2)cc1OC | – | – | – | – | – | – | · | ·
COc1ccccc1C(c1nnnn1CCc1ccccc1)N1CCN(c2ccccc2)CC1 (centres undefined) | – | – | – | – | – | – | · | ·
CN(CC(=O)Nc1cccc(F)c1)C(=O)c1ccc(N2CCCCC2)c([N+](=O)[O-])c1 | – | – | – | – | – | – | · | ·
O=C(Cc1ccc(Cl)cc1)NCCc1c[nH]c2ccccc12 | – | – | – | – | – | – | · | ·
Cc1nc2ccc(NC(=O)c3ccco3)cc2nc1C | – | – | – | – | – | – | · | ·
C/C(=N\NC(=O)c1nnn(-c2nonc2N)c1CSc1ccc(C)cc1)c1cccs1 | – | · | · | · | · | – | · | ·
CCOC(=O)C1=CC[C@@H](c2ccccc2)N(S(=O)(=O)c2ccc(C)cc2)[C@H]1C#N | · | · | · | · | · | – | · | ·
COc1ccc(CNC(=O)C2(C)Cc3c(-c4ccc(N(C)C)cc4)ccnc3O2)cc1OC (centres undefined) | – | · | · | · | · | 55 | 73 | 50
Nc1cc2c3ccccc3ccc2c2ccccc12 | – | · | · | · | · | 61.7 | + | +
Cc1ccc2nc(-c3ccc4c(c3)OCCO4)cn2c1 | – | – | – | – | – | 62 | 195 | 141
CCCn1c(SCC(=O)Nc2c(C)cccc2CC)nnc1C(C)C | – | – | – | – | – | 38.8 | 117.7 | 110.7
SMILES | GDH-TPI counter-1 | Mtb bLac sens | UGM FP inh | RecA splice inh | Rv3671c inh | FBA Mtb inh | Mtb FBA confirm | GDH-TPI counter-2
COc1ccc(CCNC(=O)CN2C(=O)NC3(CCCCC3C)C2=O)cc1 (centres undefined) | – | – | – | · | – | – | · | ·
Cc1cc(C)c2cc(C#N)c(N3CCCC3)nc2c1 | – | – | – | · | – | 36.3 | – | –
NC(=O)c1ccccc1NCC(=O)c1ccc(Cl)cc1 | – | – | – | – | – | 43 | 159 | 124
CCc1nc2c(OCc3ccc(Cl)cc3)cccn2c1N(C)C(=O)c1ccncc1 | – | · | · | · | · | – | · | ·
CNC(=S)N/N=C/c1ccc(C(C)C)cc1 | – | – | – | – | – | – | · | ·
Oc1ccc(-c2nc(-c3ccc(F)cc3)c(-c3ccncc3)[nH]2)cc1 | – | – | · | · | – | – | · | ·
c1ccc2c(c1)COc1c3ncccc3nn1-2 | – | · | · | · | · | 32.6 | 36.9 | 32.1
N#Cc1nc(-c2ccco2)oc1N1CCC(Cc2ccccc2)CC1 | – | – | – | – | – | 30 | – | –
Cc1ccc(CNC(=O)CCCc2cn(C)c3ccccc23)cc1 | – | – | – | – | – | – | · | ·
O=C(CCNc1n[nH]c(=O)[nH]c1=O)N/N=C/c1ccccc1Br | – | – | – | – | – | – | · | ·
COc1ccc(/C=C/c2ccncc2)cc1 | – | – | – | – | – | – | · | ·
Fc1cccc2sc(Nc3nc4ccccc4s3)nc12 | – | – | – | – | – | 32 | 193 | 134
Cc1cc(C(=O)NCc2ccccc2)c(=O)[nH]c1C | – | – | – | – | – | 56 | 103 | 74
COc1ccccc1OCC(=O)NNC(=O)c1ccc2c(=O)n3c(nc2c1)CCC3 | – | – | – | – | – | – | · | ·
CCc1nnc(NC(=O)c2sc3nc4c(cc3c2N)CCCCCC4)s1 | – | – | – | – | – | 61 | – | –
Cn1c2ccccc2c2cc(C(=O)N3CCN(CCO)CC3)sc21 | – | – | – | – | – | 29.0 | 121.6 | 90.1
CCN(CC)C(=O)C1=C(C)N(Cc2ccccc2)C(=O)C(CC(=O)NCCc2ccccn2)C1 (centres undefined) | – | · | · | · | · | – | · | ·
CCC(Oc1ccc2c(c1)C(=O)CC(C)(C)O2)C(=O)NCCN1CCCCCC1 (centres undefined) | – | – | – | – | – | 59 | – | –
O=C(CC1Sc2ccccc2NC1=O)OCc1cc(=O)oc2cc(O)ccc12 (centres undefined) | – | – | – | – | – | 35 | 91 | 80
CCOc1cccc(C2C(C#N)=C(N)Oc3cc(C)[nH]c(=O)c32)c1OCC (centres undefined) | – | – | – | – | – | – | · | ·
CCOC(=O)c1nnc(-c2cccs2)nc1Oc1ccccc1C(=O)OC | – | – | – | – | – | – | · | ·
CN(C)c1ccc(CNc2ccc3c(c2)ncn3C(C)(C)C)cc1 | – | – | – | – | – | – | · | ·
COc1ccc(CCNC(=O)C(=O)c2cn(CC(=O)N3CCOCC3)c3ccccc23)cc1OC | – | – | – | – | – | 27 | + | +
c1ccc2c(NCCc3c[nH]c4ccccc34)c3ccccc3nc2c1 | – | – | – | – | – | 39 | 116 | 95
